Results reported in PubChem BioAssay AID720706 (Broad Institute, 2013).
Values joined by “and” are separate entries in the source; they are usually repeats but may differ in a detail not shown here. Identical values can stand only once. The whole screen tested about 350,000 compounds, of which about 5,500 (1.6%) were called active.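 The calls were made as follows: active = significant combined selectivity score with lowered wild-type GFP, culture density cut under 30%, mutant RFP and density less affected; inactive = any of these conditions unmet.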 The entries come from a sample that favours actives as a whole.

Test: GFP drop in mixed WT/humanized-ribosome E. coli culture – GFP/RFP fluorescence, OD600, single point, bacterial rRNA inhibitor project, primary screen (AID 720706)
Settings: E. coli WT GFP vs humanized-ribosome RFP mutants, 24 h; GFP signal change (wild-type ribosome): stronger effect = lower value, DMSO median 0, no signal -100; OD600 change: measured here: OD600 growth, DMSO median 0, no signal -100; RFP signal change: measured here: RFP humanized mutant strains, DMSO median 0, no signal -100, concentration not given here
For `CC(C(=O)NC1CCS(=O)(=O)C1)N1C(=O)/C(=C/c2ccc(Cl)cc2)SC1=S` (stereo unspecified), the GFP signal change (wild-type ribosome) was -21.1% (active), the OD600 change was -15.7% and the RFP signal change was 1.14%. For `CC(CC(=O)O)C(=O)c1ccc(Cl)c([N+](=O)[O-])c1` (stereo unspecified), the GFP signal change (wild-type ribosome) was 10.7% (inactive), the OD600 change was 9.82% and the RFP signal change was -3.76%. In the case of `CC[C@]1(C(=O)OC)[C@H]2C(=O)N(Cc3ccccc3)C(=O)[C@H]2[C@H]2CN=C(SCc3ccccc3)N21`, the GFP signal change (wild-type ribosome) was -30.1% (inactive), the OD600 change was -42.8% and the RFP signal change was -8.47%. With `CO[C@@H]1CN(C)C(=O)c2cc(NC(=O)C3CCCCC3)ccc2OC[C@@H](C)N(C(=O)Nc2ccc(C(F)(F)F)cc2)C[C@H]1C` the GFP signal change (wild-type ribosome) was -0.109% (inactive) and 1.77% (inactive), the OD600 change was 2.19% and -2.79% and the RFP signal change was 2.17% and 2.36%. In the case of `COc1ccc(Br)cc1CN1CCN(C(=O)c2cccc(OC)c2OC)CC1`, the GFP signal change (wild-type ribosome) was -28.2% (active), the OD600 change was -11.8% and the RFP signal change was 1.29%. For `CCc1nnc(NC(=O)C2CCN(C(=O)c3ccccc3C)CC2)s1`, the GFP signal change (wild-type ribosome) was 6.89% (inactive), the OD600 change was 6.36% and the RFP signal change was 0.577%. With `Cc1ccc(S(=O)(=O)N(C)C[C@H]2Oc3c(NS(=O)(=O)c4cn(C)cn4)cccc3C(=O)N([C@@H](C)CO)C[C@H]2C)cc1` the GFP signal change (wild-type ribosome) was 4.44% (inactive), the OD600 change was 5.92% and the RFP signal change was -0.801%. In the case of `C[C@H](CO)N1C[C@H](C)[C@H](CN(C)C(=O)C2CC2)OCc2ccccc2-c2ccccc2C1=O`, the GFP signal change (wild-type ribosome) was 3.14% (inactive), the OD600 change was 2.12% and the RFP signal change was -2.73%. With `O=C(NC1CCCCC1)N1CC2(C1)[C@H](c1ccccc1)[C@@H](CO)N2S(=O)(=O)Cc1ccccc1` the GFP signal change (wild-type ribosome) was -0.158% (inactive), the OD600 change was -18.2% and the RFP signal change was 1.15%. In the case of `COc1ccc2oc(C(=O)NCc3ccco3)c(C)c2c1`, the GFP signal change (wild-type ribosome) was -31.1% (active), the OD600 change was -11.6% and the RFP signal change was 2.2%. With `Cc1ccc(NC(=O)c2sc3nc(N)c(C#N)cc3c2N)cc1` the GFP signal change (wild-type ribosome) was 1.14% (inactive), the OD600 change was 1.53% and the RFP signal change was 1.97%. With `CN1CCN(c2nc(Nc3ccc(O)cc3)nc3ccccc23)CC1` the GFP signal change (wild-type ribosome) was -21.6% (active), the OD600 change was 2.64% and the RFP signal change was 1.85%. With `Cc1cccc(NS(=O)(=O)c2ccc(C)c(C(=O)NCC(c3ccccc3)N(C)C)c2)c1` (stereo unspecified) the GFP signal change (wild-type ribosome) was 4.21% (inactive), the OD600 change was 4.97% and the RFP signal change was 2.06%. For `O=C(C[C@H]1C[C@H]2c3cc(NC(=O)Nc4ccc(C(F)(F)F)cc4)ccc3O[C@H]2[C@@H](CO)O1)NCc1cccnc1`, the GFP signal change (wild-type ribosome) was 3.1% (inactive), the OD600 change was 2.56% and the RFP signal change was -0.972%. In the case of `Cc1ccc(-c2csc(NC(=O)C3=COCCO3)n2)cc1C`, the GFP signal change (wild-type ribosome) was -32% (inactive), the OD600 change was -55.4% and the RFP signal change was 17.9%. In the case of `COc1ccc(NC(=O)Nc2ccc3c(c2)C(=O)N([C@H](C)CO)C[C@H](C)[C@@H](CN(C)Cc2ccccc2)OCCCC[C@H](C)O3)cc1`, the GFP signal change (wild-type ribosome) was 2.43% (inactive), the OD600 change was -11% and the RFP signal change was 1.05%. For `C[C@@H]1CCCCO[C@@H](CN(C)C(=O)Nc2ccc(F)cc2)[C@H](C)CN([C@@H](C)CO)C(=O)c2cc(NS(C)(=O)=O)ccc2O1`, the GFP signal change (wild-type ribosome) was -0.965% (inactive), the OD600 change was -0.127% and the RFP signal change was 0.106%.
